Assay results taken from PubChem BioAssay (EPA / NIEHS).
“And” between values parts separate entries of the source, which are not always exact repeats. Identical values can stand only once. The source made the active and inactive calls. How the source made its calls: active means hit-call score of the fitted dose curve at least 0.9, where 1 is the maximum; inactive means score below 0.9.

Read-out: not listed separately
Test: BSK_SAg_PBMCCytotoxicity: PBMC Cytotoxicity Assessment in the BioMAP Diversity Plus: SAg Assay (AID 2283093);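 further: PBMC viability measured as Alamar Blue reduction fluorescence at 546/580 nm; fitted both ways against DMSO so a hit may be loss or gain of signal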;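 on AC50: PBMC superantigen activated with SEB plus TSST-1 one hour after compound addition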
Details: primary human HUVEC with PBMC
In short: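 Compound added to 75,000 PBMC/well for 1 h; SEB and TSST-1 then added at 20 ng/mL final each; 90 h incubation; Alamar Blue 6 h; read 546/580 nm ex/em. Activity fitted bidirectionally relative to DMSO baseline.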
With `CCN(Cc1c(F)cccc1Cl)c1c([N+](=O)[O-])cc(C(F)(F)F)cc1[N+](=O)[O-]` the AC50 was 8.35 µM (active).
With `C#CCOC(=O)[C@@H](C)Oc1ccc(Oc2ncc(Cl)cc2F)cc1` the outcome was “inactive”.
With `Oc1ccc(C(c2ccc(O)cc2)C(Cl)(Cl)Cl)cc1` the AC50 was 20 µM (active).
With `CN(C)C(=O)Nc1ccc(Cl)c(Cl)c1` the outcome was “inactive”.
For `CC(C)(C)[C@@H](O)[C@@H](Cc1ccc(Cl)cc1)n1cncn1`, the AC50 was 3.76 µM (active).
In the case of `CCCCCCC(C)OC(=O)COc1nc(F)c(Cl)c(N)c1Cl` (stereo unspecified), the AC50 is reported as 12.3 µM (active).
For `CCOC(=O)NCCOc1ccc(Oc2ccccc2)cc1`, the AC50 was 15.6 µM (active).
With `CC(=O)[C@H]1CC[C@H]2[C@@H]3CCC4=CC(=O)CC[C@]4(C)[C@H]3CC[C@]12C` the AC50 was 9.94 µM (active).
In the case of `c1ccc2[nH]c(-c3cscn3)nc2c1`, the outcome is reported as “inactive”.
For `S=C([S-])NCCNC(=S)[S-].[Mn+2]`, the AC50 was 25.5 µM (active).
With `CCCCCOC(=O)COc1cc(N2C(=O)C3=C(CCCC3)C2=O)c(F)cc1Cl` the outcome was “inactive”.

Read-out: Interleukin-8 (IL8), CXCL8 (gene 3576)
Test: BSK_SAg_IL8: BioMAP Diversity Plus: SAg Assay for Interleukin-8 (IL8) Biomarker Activity (AID 2283094)
Details: primary human HUVEC with PBMC; actives raise or lower the signal
In short: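 ELISA read-out of IL-8 in a primary human vascular co-culture (umbilical vein endothelium plus PBMC), taken 24 h after compound addition. Values derive from bidirectional fits against DMSO negative controls.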
With `CCOC(=O)C(C)Oc1ccc(Oc2nc3ccc(Cl)cc3o2)cc1` (stereo unspecified) the outcome was “inactive”.
In the case of `Cc1nn(C)c(Oc2ccccc2)c1C=NOCc1ccc(C(=O)OC(C)(C)C)cc1`, the AC50 is reported as 3.97 µM (active).
With `O=C(O)c1ccccc1` the outcome was “inactive”.
For `CCCCOC(=O)C(C)Oc1ccc(Oc2ccc(C(F)(F)F)cn2)cc1` (stereo unspecified), the outcome was “inactive”.
For `CC1(C)C(C=C(Cl)Cl)C1C(=O)OCc1cccc(Oc2ccccc2)c1` (stereo unspecified), the outcome was “inactive”.
With `COc1nc(C)nc(NC(=O)NS(=O)(=O)c2ccccc2OCCCl)n1` the outcome was “inactive”.
For `COC(=O)c1c(Cl)nn(C)c1S(=O)(=O)NC(=O)Nc1nc(OC)cc(OC)n1`, the outcome was “inactive”.
In the case of `CSC(=O)c1cccc2nnsc12`, the outcome is reported as “inactive”.
For `CCOC(=O)[C@H](C)Oc1ccc(Oc2nc3ccc(Cl)cc3o2)cc1`, the outcome was “inactive”.
With `CCCOC(=O)c1ccc(C(=O)OCCC)nc1` the outcome was “inactive”.
With `CCC(O)=C1C(=O)CC(C(=O)O)CC1=O` (stereo unspecified) the outcome was “inactive”.
With `C#C[C@]1(O)CC[C@H]2[C@@H]3CCC4=CC(=O)CC[C@@H]4[C@H]3CC[C@@]21CC` the AC50 was 6.98 µM (active).
In the case of `CCCCOC(=O)[C@@H](C)Oc1ccc(Oc2ccc(C(F)(F)F)cn2)cc1`, the outcome is reported as “inactive”.
With `CCCN(CCC)c1c([N+](=O)[O-])cc(C(F)(F)F)c(N)c1[N+](=O)[O-]` the AC50 was 20 µM (active).
For `CCNc1nc(N)nc(Cl)n1`, the outcome was “inactive”.
With `CC(C)CCCCCCc1ccc(O)cc1` the AC50 was 6.55 µM (active).
In the case of `COC(=O)c1ccccc1S(=O)(=O)NC(=O)Nc1nc(OC(F)F)cc(OC(F)F)n1`, the outcome is reported as “inactive”.
For `CCCCC(CC)COC(=O)c1ccccc1C(=O)O` (stereo unspecified), the outcome was “inactive”.
With `N#CSCSc1nc2ccccc2s1` the AC50 was 5.44 µM (active) and 10.9 µM (active).
In the case of `CCN(Cc1c(F)cccc1Cl)c1c([N+](=O)[O-])cc(C(F)(F)F)cc1[N+](=O)[O-]`, the AC50 is reported as 8.25 µM (active).
With `C#CCOC(=O)[C@@H](C)Oc1ccc(Oc2ncc(Cl)cc2F)cc1` the outcome was “inactive”.
For `Oc1ccc(C(c2ccc(O)cc2)C(Cl)(Cl)Cl)cc1`, the AC50 was 14.2 µM (active).
With `CN(C)C(=O)Nc1ccc(Cl)c(Cl)c1` the outcome was “inactive”.
In the case of `CC(C)(C)[C@@H](O)[C@@H](Cc1ccc(Cl)cc1)n1cncn1`, the AC50 is reported as 7.99 µM (active).
In the case of `CCCCCCC(C)OC(=O)COc1nc(F)c(Cl)c(N)c1Cl` (stereo unspecified), the AC50 is reported as 29.1 µM (active).
With `CCOC(=O)NCCOc1ccc(Oc2ccccc2)cc1` the AC50 was 30 µM (active).
With `CC(=O)[C@H]1CC[C@H]2[C@@H]3CCC4=CC(=O)CC[C@]4(C)[C@H]3CC[C@]12C` the outcome was “inactive”.
For `c1ccc2[nH]c(-c3cscn3)nc2c1`, the outcome was “inactive”.
In the case of `S=C([S-])NCCNC(=S)[S-].[Mn+2]`, the AC50 is reported as 30 µM (active).
For `CCCCCOC(=O)COc1cc(N2C(=O)C3=C(CCCC3)C2=O)c(F)cc1Cl`, the outcome was “inactive”.

Read-out: not listed separately
Test: BSK_SAg_Proliferation: Cell Proliferation Assessment in the BioMAP Diversity Plus: SAg Assay (AID 2283095);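 further: relative cell number as total protein by SRB absorbance in sub-confluent culture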
Details: primary human HUVEC with PBMC
In short: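 Cells (endothelium plus PBMC, human primary) were dosed with chemical, cultured 96 h, fixed in 10% TCA and stained with 0.1% SRB. Absorbance at 560 nm gave relative protein, fitted bidirectionally relative to DMSO.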
In the case of `CCOC(=O)C(C)Oc1ccc(Oc2nc3ccc(Cl)cc3o2)cc1` (stereo unspecified), the AC50 is reported as 32 µM (active).
With `Cc1nn(C)c(Oc2ccccc2)c1C=NOCc1ccc(C(=O)OC(C)(C)C)cc1` the AC50 was 8.08 µM (active).
For `O=C(O)c1ccccc1`, the outcome was “inactive”.
For `CCCCOC(=O)C(C)Oc1ccc(Oc2ccc(C(F)(F)F)cn2)cc1` (stereo unspecified), the outcome was “inactive”.
With `CC1(C)C(C=C(Cl)Cl)C1C(=O)OCc1cccc(Oc2ccccc2)c1` (stereo unspecified) the AC50 was 14.8 µM (active).
For `COc1nc(C)nc(NC(=O)NS(=O)(=O)c2ccccc2OCCCl)n1`, the outcome was “inactive”.
With `COC(=O)c1c(Cl)nn(C)c1S(=O)(=O)NC(=O)Nc1nc(OC)cc(OC)n1` the outcome was “inactive”.
With `CSC(=O)c1cccc2nnsc12` the outcome was “inactive”.
In the case of `CCOC(=O)[C@H](C)Oc1ccc(Oc2nc3ccc(Cl)cc3o2)cc1`, the outcome is reported as “inactive”.
For `CCCOC(=O)c1ccc(C(=O)OCCC)nc1`, the outcome was “inactive”.
With `CCC(O)=C1C(=O)CC(C(=O)O)CC1=O` (stereo unspecified) the outcome was “inactive”.
In the case of `C#C[C@]1(O)CC[C@H]2[C@@H]3CCC4=CC(=O)CC[C@@H]4[C@H]3CC[C@@]21CC`, the outcome is reported as “inactive”.
For `CCCCOC(=O)[C@@H](C)Oc1ccc(Oc2ccc(C(F)(F)F)cn2)cc1`, the outcome was “inactive”.
For `CCCN(CCC)c1c([N+](=O)[O-])cc(C(F)(F)F)c(N)c1[N+](=O)[O-]`, the AC50 was 21 µM (active).
In the case of `CCNc1nc(N)nc(Cl)n1`, the outcome is reported as “inactive”.
With `CC(C)CCCCCCc1ccc(O)cc1` the AC50 was 5.59 µM (active).
With `COC(=O)c1ccccc1S(=O)(=O)NC(=O)Nc1nc(OC(F)F)cc(OC(F)F)n1` the outcome was “inactive”.
With `CCCCC(CC)COC(=O)c1ccccc1C(=O)O` (stereo unspecified) the outcome was “inactive”.
In the case of `N#CSCSc1nc2ccccc2s1`, the AC50 is reported as 783 nM (active) and 1.76 µM (active).
In the case of `CCN(Cc1c(F)cccc1Cl)c1c([N+](=O)[O-])cc(C(F)(F)F)cc1[N+](=O)[O-]`, the AC50 is reported as 20 µM (active).
In the case of `C#CCOC(=O)[C@@H](C)Oc1ccc(Oc2ncc(Cl)cc2F)cc1`, the outcome is reported as “inactive”.
With `Oc1ccc(C(c2ccc(O)cc2)C(Cl)(Cl)Cl)cc1` the AC50 was 24.1 µM (active).
For `CN(C)C(=O)Nc1ccc(Cl)c(Cl)c1`, the outcome was “inactive”.
For `CC(C)(C)[C@@H](O)[C@@H](Cc1ccc(Cl)cc1)n1cncn1`, the AC50 was 12.6 µM (active).
For `CCCCCCC(C)OC(=O)COc1nc(F)c(Cl)c(N)c1Cl` (stereo unspecified), the AC50 was 9.53 µM (active).
With `CCOC(=O)NCCOc1ccc(Oc2ccccc2)cc1` the AC50 was 16.2 µM (active).
In the case of `CC(=O)[C@H]1CC[C@H]2[C@@H]3CCC4=CC(=O)CC[C@]4(C)[C@H]3CC[C@]12C`, the AC50 is reported as 28.8 µM (active).
For `c1ccc2[nH]c(-c3cscn3)nc2c1`, the outcome was “inactive”.
In the case of `S=C([S-])NCCNC(=S)[S-].[Mn+2]`, the AC50 is reported as 8.4 µM (active).
With `CCCCCOC(=O)COc1cc(N2C(=O)C3=C(CCCC3)C2=O)c(F)cc1Cl` the AC50 was 14.3 µM (active).
